Reference: PubChem BioAssay (Tox21)
Records with an inconclusive call do not appear. Active and inactive are the calls of the source. Unless noted, calls come from the whole dose curve; as a rule, active = well fitted curve in the direction sought with a large enough effect in the repeat runs; inconclusive = weak or mixed curves; inactive = no such curve, though single readings can be large; an effect the other way counts as inactive or inconclusive.

What was measured:
[1] = qHTS assay to identify small molecule antagonists of the estrogen related receptor (ERR) signaling pathway from Tox21 library - cell viability counter screen (AID 1224834); note: nearly all actives have a fitted effect of over 30% in size; note: potency is the fitted concentration of half-maximal effect
Outline: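 CellTiter-Fluor fluorescence, read after 30 min at 37 C, measures viability of ERR cells. Cells plated at 2,000/well and incubated 6 h before pin-tool compound addition, then exposed 17.5 hours at 37 C.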

[2] = biological target: Luciferin 4-monooxygenase (Photinus pyralis) (UniProt P08659); experiment: qHTS assay to identify small molecule inhibitors of firefly luciferase (AID 1224835); note: nearly all actives have a fitted effect of over 25% in size; note: potency is the fitted concentration of half-maximal effect
Luciferin 4-monooxygenase (Photinus pyralis), sequence (P08659 whole entry, looked up): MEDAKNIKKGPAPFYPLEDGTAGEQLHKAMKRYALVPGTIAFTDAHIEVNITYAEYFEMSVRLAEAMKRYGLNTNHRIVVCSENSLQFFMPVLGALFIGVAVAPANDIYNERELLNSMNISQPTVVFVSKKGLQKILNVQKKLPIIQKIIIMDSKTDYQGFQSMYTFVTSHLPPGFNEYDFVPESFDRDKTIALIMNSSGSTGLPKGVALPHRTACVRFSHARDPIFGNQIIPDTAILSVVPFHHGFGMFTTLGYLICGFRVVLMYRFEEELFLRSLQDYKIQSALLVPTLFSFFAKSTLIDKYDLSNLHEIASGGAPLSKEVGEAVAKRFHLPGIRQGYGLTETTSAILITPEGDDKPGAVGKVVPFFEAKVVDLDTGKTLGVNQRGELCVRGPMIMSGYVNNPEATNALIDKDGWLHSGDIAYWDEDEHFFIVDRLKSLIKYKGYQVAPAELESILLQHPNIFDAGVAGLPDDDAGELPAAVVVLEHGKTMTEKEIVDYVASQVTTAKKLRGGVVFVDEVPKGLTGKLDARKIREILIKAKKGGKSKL
Outline: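 Inhibition of purified Photinus luciferase is measured by luminescence. Substrate levels (D-luciferin, ATP) sit at their KM values. Each compound is tested in a concentration series.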

[3] = qHTS assay to identify small molecule agonists of the constitutive androstane receptor (CAR) signaling pathway - cell viability counter screen (AID 1224836); note: nearly all actives have a fitted effect of over 45% in size
Outline: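 Viability read-out: CellTiter-Fluor fluorescence after 23 h compound exposure at 37 C/5% CO2 in double-stable HepG2-CYP2B6-hCAR cells, with PK11195 present at 0.75 uM final; compounds tested in 15-point titration.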

[4] = qHTS assay to identify small molecule antagonists of the constitutive androstane receptor (CAR) signaling pathway - cell viability counter screen (AID 1224837); note: nearly all actives have a fitted effect of over 45% in size
Outline: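 Cytotoxicity counter-screen: CellTiter-Fluor fluorescence after 23 h compound exposure (15-point qHTS) in double-stable HepG2-CYP2B6-hCAR cells, with 50 nM CITCO added.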

[5] = biological target: Nuclear receptor subfamily 1 group I member 3 (Homo sapiens) (UniProt Q14994); experiment: qHTS assay to identify small molecule antagonists of the constitutive androstane receptor (CAR) signaling pathway (AID 1224838);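 note: HepG2 cells stably expressing hCAR with CYP2B6 luciferase reporter stimulated by CITCO; nearly all actives have a fitted effect of over 40% in size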
Nuclear receptor subfamily 1 group I member 3 (Homo sapiens), sequence (Q14994 whole entry, looked up): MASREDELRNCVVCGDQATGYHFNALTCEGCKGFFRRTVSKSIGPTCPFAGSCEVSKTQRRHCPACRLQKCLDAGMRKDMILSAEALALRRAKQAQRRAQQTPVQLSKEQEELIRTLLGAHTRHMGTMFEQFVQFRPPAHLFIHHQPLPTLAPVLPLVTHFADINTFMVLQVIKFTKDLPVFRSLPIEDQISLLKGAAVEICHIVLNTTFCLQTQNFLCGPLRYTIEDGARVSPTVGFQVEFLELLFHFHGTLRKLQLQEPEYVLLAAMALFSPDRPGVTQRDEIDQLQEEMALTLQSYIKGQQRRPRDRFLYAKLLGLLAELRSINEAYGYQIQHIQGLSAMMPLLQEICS
Outline: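 Antagonism measured as luciferase signal (ONE-Glo, 30 min, room temperature) in CAR-stimulated cells: HepG2-CYP2B6-hCAR double-stable line exposed 24 hr at 37 C to compound in a 15-point series plus 50 nM CITCO.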

[6] = biological target: Nuclear receptor subfamily 1 group I member 3 (Homo sapiens) (UniProt Q14994); experiment: qHTS assay to identify small molecule agonists of the constitutive androstane receptor (CAR) signaling pathway (AID 1224839); note: nearly all actives have a fitted effect of over 15% in size; note: potency is the fitted concentration of half-maximal effect;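 for activation: HepG2 cells stably carrying human CAR and a CYP2B6 luciferase reporter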
Outline: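 Luminescence read-out (ONE-Glo, 30 min, room temperature) from double-stable HepG2-CYP2B6-hCAR cells exposed 24 h to 15-point compound series in presence of 0.75 uM PK11195 final.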

[7] = qHTS assay to identify small molecule antagonists of the estrogen related receptor signaling pathway with the pleiotropic PPARgamma coactivator (PGC) from Tox21 10K library - cell viability counter screen (AID 1224840; active = well fitted cell-killing curve with a large enough effect in the repeat runs, not every such curve was filed as active; note: nearly all actives have a fitted effect of over 40% in size)
Outline: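 Counter-screen for cytotoxicity: after 17.5 h compound exposure at 37 C, CellTiter-Fluor reagent added to PGC/ERR cells for 30 min and fluorescence read. Cells were seeded at 2,000 per well 6 h before dosing.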

[8] = qHTS assay to identify small molecule antagonists of the estrogen related receptor signaling pathway with the pleiotropic PPARgamma coactivator (PGC) from Tox21 10K library (AID 1224841; call rule not given here; note: actives are mostly falling curves and most rising ones were filed inactive; nearly all actives have a fitted effect of over 50% in size)
Outline: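 Luminescence (One-Glo, 30 min at room temperature) after 18 h compound treatment at 37 C of PGC/ERR reporter cells plated at 2,000 cells/well and settled 6 h beforehand.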

[9] = qHTS assay to identify small molecule agonists of the estrogen related receptor signaling pathway with the pleiotropic PPARgamma coactivator (PGC) from Tox21 10K library (AID 1224842); note: nearly all actives have a fitted effect of over 15% in size; note: potency is the fitted concentration of half-maximal effect
Outline: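 Luminescence from One-Glo (30 min, room temperature) measured after PGC/ERR cells had 18 h at 37 C with pinned compound (23 nL in DMSO). Cells had been seeded at 2,000 per well and pre-incubated 6 h.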

[10] = biological target: Thyrotropin receptor (Homo sapiens) (UniProt P16473); experiment: qHTS assay to identify small molecule agonists of the thyroid stimulating hormone receptor (TSHR) signaling pathway (AID 1224843; calls by dose curve; note: nearly all actives have a fitted effect of over 45% in size)
Thyrotropin receptor (Homo sapiens), sequence (P16473 whole entry, looked up): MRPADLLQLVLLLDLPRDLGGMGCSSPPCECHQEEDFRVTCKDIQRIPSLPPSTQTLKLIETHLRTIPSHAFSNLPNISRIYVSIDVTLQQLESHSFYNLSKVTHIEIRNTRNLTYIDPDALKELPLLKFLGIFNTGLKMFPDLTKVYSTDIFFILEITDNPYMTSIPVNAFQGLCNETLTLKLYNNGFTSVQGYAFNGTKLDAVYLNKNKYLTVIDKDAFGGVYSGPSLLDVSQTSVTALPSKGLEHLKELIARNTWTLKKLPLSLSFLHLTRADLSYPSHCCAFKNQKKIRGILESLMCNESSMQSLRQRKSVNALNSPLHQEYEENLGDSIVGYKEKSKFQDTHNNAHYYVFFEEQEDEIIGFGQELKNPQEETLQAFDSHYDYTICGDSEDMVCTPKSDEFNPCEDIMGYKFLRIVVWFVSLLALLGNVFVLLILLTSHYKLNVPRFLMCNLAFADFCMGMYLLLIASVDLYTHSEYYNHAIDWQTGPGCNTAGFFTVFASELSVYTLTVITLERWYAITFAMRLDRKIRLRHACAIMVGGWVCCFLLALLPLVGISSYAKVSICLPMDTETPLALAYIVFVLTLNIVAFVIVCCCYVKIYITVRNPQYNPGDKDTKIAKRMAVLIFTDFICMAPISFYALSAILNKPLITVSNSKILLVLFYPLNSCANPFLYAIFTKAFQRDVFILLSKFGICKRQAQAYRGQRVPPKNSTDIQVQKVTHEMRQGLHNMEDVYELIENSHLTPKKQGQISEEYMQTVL
Outline: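 Agonist activity read as cAMP rise via d2/cryptate HTRF competition, 1 h room-temperature detection, in HEK293 cells expressing TSHR. Fifteen-point titrations, each run in triplicate, with a 30 min room-temperature incubation beforehand.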

[11] = qHTS assay to identify small molecule agonists of the hypoxia (HIF-1) signaling pathway - cell viability counter screen (AID 1224844; calls by dose curve; note: nearly all actives have a fitted effect of over 50% in size)
Outline: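 Cytotoxicity measured by CellTiter-Glo ATP luminescence in the wells also read for beta-lactamase signal. Cells were HRE-bla ME-180 (2,000/well, 0.5% dialyzed FBS), exposed to compounds for 17 h at 37C.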

[12] = qHTS assay to identify small molecule agonists of H2AX (AID 1224845; active = well fitted activation curve with a large enough effect in the signal ratio in the repeat runs, not every such curve was filed as active; the % refers to the signal ratio)
Outline: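 Phospho-H2AX Ser139 measured by HTRF (ex 320 nm; em 665 and 620 nm) after 24 hr antibody incubation. Compounds, 15 concentrations, 0.76% DMSO, were applied to CHO-K1 cells for 3hr at 37C before lysis.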

[13] = qHTS assay to identify small molecule antagonists of the estrogen related receptor (ERR) signaling pathway from Tox21 library (AID 1224848); note: nearly all actives have a fitted effect of over 50% in size; note: potency is the fitted concentration of half-maximal effect
Outline: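 Luciferase luminescence (ONE-Glo, 30 min room temperature) was the read-out. Cells of the NTP-supplied ERR line, 2,000 per well, were given 6 h at 37 C before compound addition in DMSO and 18 h exposure at 37 C.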

[14] = qHTS assay to identify small molecule agonists of the estrogen related receptor (ERR) signaling pathway from Tox21 library (AID 1224849; calls by dose curve; note: nearly all actives have a fitted effect of over 15% in size); conditions: ERR reporter cell line, ONE-Glo luciferase, 18 h; at 92.4 µM (top of the series) unless noted
Outline: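 Luminescent agonist read-out (One-Glo, 30-minute room-temperature incubation) following 18-hour compound treatment at 37 C of the ERR cell line, which had been plated 6 hours before dosing.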

[15] = qHTS RealTime-Glo MT Cell Viability Assay in HepG2 cells - 24 hour (AID 1224867); note: nearly all actives have a fitted effect of over 50% in size
Outline: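 Cells + NanoLuc/prosubstrate dispensed (600 cells/well) → 5 h at 37 C/5% CO2 → compounds in DMSO transferred → 40 h incubation at 37 C, luminescence read at 0, 8, 16, 24, 32, 40 h.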

[16] = A CellTox Green Cytotoxicity Assay to monitor cytotoxicity in HEK293 cells - 0 hour (AID 1224869); note: nearly all actives have a fitted effect of over 50% in size
Outline: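 Fluorescence from a DNA-binding dye excluded by viable cells was measured repeatedly in the same HEK293 wells (600 cells/well) during continuous compound exposure at 37 C. Each assay gives one read point: 0, 8, 16, 24, 32 or 40 h.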

[17] = qHTS assay to identify small molecule agonists of the hypoxia (HIF-1) signaling pathway (AID 1224846; active = well fitted activation curve with a large enough effect in the signal ratio in the repeat runs, not every such curve was filed as active; the % refers to the signal ratio)
Outline: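 Compounds added to ME-180 cells carrying hypoxia-response-element beta-lactamase reporter (0.5% dialyzed FBS, 5 h preplating), 17 h at 37C; agonist activity detected by CCF4-AM B/G FRET read-out.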

[18] = qHTS assay to identify small molecule agonists of H2AX - cell viability counter screen (AID 1224847; calls by dose curve; note: nearly all actives have a fitted effect of over 30% in size; note: potency is the fitted concentration of half-maximal effect;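 for activity change, negative = cytotoxicity: wild-type CHO-K1 cells; top concentration of the series differs between compounds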)
Outline: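 CHO-K1 wt, 1000 cells/well, o/n 37C; cpds 15 conc, 3 h 37C, 0.76% DMSO; CellTiter-Glo, 30 min RT, luminescence.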

[19] = qHTS RealTime-Glo MT Cell Viability Assay in HEK293 cells - 32 hour (AID 1224868); note: nearly all actives have a fitted effect of over 50% in size; note: potency is the fitted concentration of half-maximal effect; for activity change, negative = cytotoxic: top concentration of the series differs between compounds
Outline: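 Tox21 10K qHTS, HEK293, 600 cells/well, RealTime-Glo reagent co-dispensed with cells; 5 h preincubation, compound by pintool, 37 C, luminescence at 0–40 h.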

[20] = qHTS assay to identify small molecule agonists of the estrogen related receptor signaling pathway with the pleiotropic PPARgamma coactivator (PGC) (AID 1224823)
Outline: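 Luminescence from One-Glo reagent (30 min, room temperature) was read after 18 h compound treatment at 37 C of PGC/ERR cells plated 6 h beforehand; compounds delivered in DMSO by pin tool.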
% is set by controls: 0 for no effect and ±100 for the full control effect.

COc1ccc(C(=O)c2ccc(C)cc2)c(O)c1
inactive: Potency [1] | Potency [3] | Potency [4] | Potency [5] | Potency [7] | Potency [8] | Potency [10] | Potency [11] | Potency [12] | Potency [13] | outcome [15] | Potency [16]
active: Potency [2] 11.4 µM | Potency [6] 27.6 µM | Potency [9] 7.78 µM | activity change, positive = activation [14] 16.4%

CC1(C)CC(O)CC(C)(C)N1[O]
inactive: Potency [1] | Potency [2] | Potency [3] | Potency [4] | Potency [5] | Potency [6] | Potency [7] | Potency [10] | Potency [11] | Potency [12] | outcome [17] | Potency [18] | outcome [15] | Potency [19] | Potency [16]

COC=O
inactive: viability change, negative = cytotoxic [1] 0.652% [at 8.39 µM] | activity change, negative = inhibition [2] -0.731% [at 10.5 µM] | viability change, negative = cytotoxic [3] -8.98% [at 8.39 µM] | activity change, negative = cytotoxicity [4] -19.2% [at 8.39 µM] | activity, negative = inhibition [5] 0.829% [at 8.39 µM] | activation [6] -2.43% [at 8.39 µM] | viability change, negative = cytotoxic [7] 0.435% [at 8.39 µM] | activity, negative = inhibition [8] 9.85% [at 8.39 µM] | activation [9] 3.43% [at 8.39 µM] | activation [10] 0.0799% [at 8.39 µM] | activity change, negative = cytotoxicity [11] 10.2% [at 6.97 µM] | activation (H2AX phosphorylation) [12] -1.42% [at 14 µM] | activation [17] -0.206% [at 7.01 µM] | activity change, negative = cytotoxicity [18] -3.81% [at 14 µM] | activity, negative = inhibition [13] 14% [at 8.39 µM] | activity change, positive = activation [14] 6.68% [at 8.39 µM] | activity change, negative = cytotoxicity [15] 4.56% [at 6.97 µM] | activity change, negative = cytotoxic [19] 18.9% [at 6.97 µM] | cytotoxicity [16] -7.29% [at 6.97 µM]

CC(CC(C#N)(c1ccccc1)C(C)C)N(C)C (stereo not drawn)
inactive: Potency [1] | Potency [2] | Potency [3] | Potency [4] | Potency [5] | Potency [6] | Potency [7] | Potency [8] | Potency [9] | Potency [10] | Potency [11] | Potency [12] | outcome [17] | Potency [18] | Potency [13] | activity change, positive = activation [14] 2.64% [at 42.5 µM] | outcome [15] | Potency [19]

CC1=C(C)C(=O)C(CCCCC#CCCCC#CCO)=C(C)C1=O
active: Potency [1] 23.7 µM | Potency [18] 49.2 µM | Potency [13] 13.3 µM | Potency [19] 0.674 µM
inactive: outcome [20] | Potency [3] | Potency [4] | Potency [5] | Potency [7] | Potency [9] | Potency [10] | Potency [11] | outcome [17] | activity change, positive = activation [14] -50.9% [at 42.5 µM] | Potency [16]

Nc1ccc(F)cc1F
inactive: Potency [1] | Potency [2] | Potency [3] | Potency [4] | Potency [5] | Potency [6] | Potency [7] | Potency [10] | Potency [11] | Potency [12] | outcome [17] | Potency [18] | outcome [15] | Potency [19] | Potency [16]

Nc1ccc(-c2ccc(F)cc2)cc1
active: Potency [2] 31.7 µM | Potency [6] 27.3 µM | Potency [9] 5.45 µM | activity change, positive = activation [14] 52%
inactive: Potency [1] | Potency [3] | Potency [4] | Potency [5] | Potency [7] | Potency [8] | Potency [11] | Potency [12] | outcome [17] | Potency [18] | Potency [13] | outcome [15] | Potency [19] | Potency [16]

C1CCN(CN2CCCCC2)CC1
inactive: Potency [1] | Potency [2] | Potency [3] | Potency [4] | Potency [5] | Potency [6] | Potency [7] | Potency [10] | Potency [11] | Potency [12] | Potency [18] | outcome [15] | Potency [19] | Potency [16]

CC1(C)C(=O)NC(=O)N1CO
inactive: Potency [1] | Potency [2] | Potency [3] | Potency [4] | Potency [5] | Potency [6] | Potency [7] | Potency [10] | Potency [11] | Potency [12] | outcome [17] | Potency [18] | outcome [15] | Potency [19] | Potency [16]

CC(=O)c1cccnc1
inactive: Potency [1] | Potency [2] | Potency [3] | Potency [4] | Potency [5] | Potency [6] | Potency [7] | Potency [8] | Potency [9] | Potency [11] | Potency [12] | outcome [17] | Potency [18] | Potency [13] | activity change, positive = activation [14] 4.95% | outcome [15] | Potency [19] | Potency [16]

CCCCCO
inactive: Potency [1] | Potency [2] | Potency [3] | Potency [4] | Potency [5] | Potency [6] | Potency [7] | Potency [8] | Potency [9] | Potency [10] | Potency [11] | Potency [12] | outcome [17] | Potency [18] | Potency [13] | activity change, positive = activation [14] -0.565% | outcome [15] | Potency [19] | Potency [16]

CCCC1CCCC(=O)O1 (stereo not drawn)
inactive: Potency [1] | Potency [2] | Potency [3] | Potency [4] | Potency [5] | Potency [6] | Potency [7] | Potency [10] | Potency [11] | Potency [12] | outcome [17] | Potency [18] | outcome [15] | Potency [19] | Potency [16]

O=C(O)CNc1ccccc1
inactive: Potency [1] | Potency [2] | Potency [3] | Potency [4] | Potency [5] | Potency [6] | Potency [7] | Potency [8] | Potency [9] | Potency [10] | Potency [11] | Potency [12] | outcome [17] | Potency [18] | Potency [13] | activity change, positive = activation [14] 8.78% | outcome [15] | Potency [19] | Potency [16]

COC(=O)c1cc(Cl)ccc1[N+](=O)[O-]
inactive: Potency [1] | Potency [2] | Potency [3] | Potency [4] | Potency [5] | Potency [6] | Potency [7] | Potency [10] | Potency [11] | Potency [12] | outcome [17] | Potency [18] | outcome [15] | Potency [19] | Potency [16]

O=C(Cl)c1ccc(F)c(Cl)c1
inactive: Potency [1] | Potency [2] | Potency [3] | Potency [4] | Potency [5] | Potency [6] | Potency [7] | Potency [9] | Potency [10] | Potency [11] | Potency [12] | outcome [17] | Potency [18] | Potency [13] | activity change, positive = activation [14] -7.97% | outcome [15] | Potency [16]
